Experimental data published in PubChem BioAssay AID449739 (Vanderbilt High Throughput Screening Facility, 2010).
Screen size: about 100,000 compounds; about 4,200 (4.2%) were called active. For the sample, actives were picked, then their nearest neighbours and some compounds at random. Unmarked numbers belong to inactive results.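 Rule for the calls: active = single-dose well whose peak fluorescence ratio is a statistical outlier from its plate by either plate-standardised score or position-corrected B-score; inactive = the rest.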

biological target: Voltage-dependent T-type calcium channel subunit alpha-1H (Homo sapiens) (UniProt O95180); experiment: Cav3.2 calcium influx blockers – cell-based, Fluo-4 calcium fluorescence, FDSS, MLSMR library, primary screen (AID 449739); conditions: Cav3.2-expressing cells, at 10 µM, active compounds read low
Sequence (O95180 whole entry, looked up): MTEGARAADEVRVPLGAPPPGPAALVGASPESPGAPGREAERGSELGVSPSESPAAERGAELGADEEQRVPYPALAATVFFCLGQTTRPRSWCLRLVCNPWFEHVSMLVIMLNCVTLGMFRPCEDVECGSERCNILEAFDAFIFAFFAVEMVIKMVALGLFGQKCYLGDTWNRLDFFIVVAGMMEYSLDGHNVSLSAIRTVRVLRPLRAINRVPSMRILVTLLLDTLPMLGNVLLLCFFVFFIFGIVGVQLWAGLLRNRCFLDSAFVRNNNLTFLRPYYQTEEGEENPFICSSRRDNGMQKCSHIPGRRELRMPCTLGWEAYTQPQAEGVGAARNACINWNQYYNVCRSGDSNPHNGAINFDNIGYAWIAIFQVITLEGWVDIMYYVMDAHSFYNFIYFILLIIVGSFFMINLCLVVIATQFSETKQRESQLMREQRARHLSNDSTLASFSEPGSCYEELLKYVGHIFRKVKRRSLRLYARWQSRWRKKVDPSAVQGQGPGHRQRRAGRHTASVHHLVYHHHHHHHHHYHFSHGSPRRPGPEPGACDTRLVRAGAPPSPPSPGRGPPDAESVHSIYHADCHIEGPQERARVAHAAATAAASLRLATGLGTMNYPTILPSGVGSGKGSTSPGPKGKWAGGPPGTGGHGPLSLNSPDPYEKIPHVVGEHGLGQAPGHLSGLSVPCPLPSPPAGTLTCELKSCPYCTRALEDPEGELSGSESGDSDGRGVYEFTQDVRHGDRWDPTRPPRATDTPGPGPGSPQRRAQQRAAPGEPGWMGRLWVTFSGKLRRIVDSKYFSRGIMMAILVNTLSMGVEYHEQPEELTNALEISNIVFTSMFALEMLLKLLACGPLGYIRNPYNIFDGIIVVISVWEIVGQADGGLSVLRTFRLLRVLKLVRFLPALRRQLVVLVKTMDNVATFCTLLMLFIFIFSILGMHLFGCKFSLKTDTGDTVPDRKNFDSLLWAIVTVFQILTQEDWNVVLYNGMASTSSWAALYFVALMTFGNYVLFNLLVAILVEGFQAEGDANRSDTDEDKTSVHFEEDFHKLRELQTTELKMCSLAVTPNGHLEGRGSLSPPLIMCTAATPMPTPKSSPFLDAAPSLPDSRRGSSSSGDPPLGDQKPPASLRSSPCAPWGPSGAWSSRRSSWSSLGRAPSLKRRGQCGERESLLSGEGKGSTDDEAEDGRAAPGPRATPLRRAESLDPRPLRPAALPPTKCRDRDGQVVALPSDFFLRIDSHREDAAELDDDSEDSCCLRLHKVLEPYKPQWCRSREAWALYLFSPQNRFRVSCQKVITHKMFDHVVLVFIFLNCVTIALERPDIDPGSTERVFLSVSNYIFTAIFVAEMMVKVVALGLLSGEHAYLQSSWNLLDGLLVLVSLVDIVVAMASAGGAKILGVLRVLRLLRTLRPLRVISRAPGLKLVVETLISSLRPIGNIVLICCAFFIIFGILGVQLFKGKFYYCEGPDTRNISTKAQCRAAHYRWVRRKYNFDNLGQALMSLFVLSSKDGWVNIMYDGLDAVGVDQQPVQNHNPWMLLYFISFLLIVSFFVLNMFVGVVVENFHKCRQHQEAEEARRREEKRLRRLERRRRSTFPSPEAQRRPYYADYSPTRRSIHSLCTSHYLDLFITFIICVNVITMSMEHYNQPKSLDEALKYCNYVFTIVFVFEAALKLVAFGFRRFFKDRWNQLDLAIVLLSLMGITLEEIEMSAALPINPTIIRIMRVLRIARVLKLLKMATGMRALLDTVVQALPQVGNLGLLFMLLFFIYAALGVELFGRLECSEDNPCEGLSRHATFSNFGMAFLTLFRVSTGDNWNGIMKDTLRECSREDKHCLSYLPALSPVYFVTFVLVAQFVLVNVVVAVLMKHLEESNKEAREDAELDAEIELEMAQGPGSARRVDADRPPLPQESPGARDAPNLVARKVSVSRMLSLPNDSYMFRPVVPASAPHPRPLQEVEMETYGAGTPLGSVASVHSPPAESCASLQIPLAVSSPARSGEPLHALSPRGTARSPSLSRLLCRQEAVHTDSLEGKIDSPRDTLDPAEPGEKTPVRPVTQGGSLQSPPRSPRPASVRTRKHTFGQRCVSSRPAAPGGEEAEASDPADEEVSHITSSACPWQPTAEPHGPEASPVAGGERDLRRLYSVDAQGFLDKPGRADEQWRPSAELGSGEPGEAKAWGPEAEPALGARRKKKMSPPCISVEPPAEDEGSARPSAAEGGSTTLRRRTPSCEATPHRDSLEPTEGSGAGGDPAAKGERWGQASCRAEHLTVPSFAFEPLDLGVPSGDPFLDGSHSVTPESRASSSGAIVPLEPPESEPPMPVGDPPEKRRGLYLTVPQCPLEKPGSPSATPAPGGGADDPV

Question: Which B-score does the source give for COC(=O)CCCC1=CC2=C(c3ccccc3)C(=O)C(C)(OC(=O)C3CCCC3)C(=O)C2=CN1c1ccc(OC)cc1 (stereo not drawn) here?
Answer: 0.00545

Question: For COc1ccccc1N1CCN(CCCCOc2ccc(F)cc2)CC1, which B-score is on record?
Answer: -5.88 (active)

Question: With Cc1n[nH]c(=S)n1/N=C/c1ccc(Br)o1 as the molecule, how does the B-score read?
Answer: 0.825

Question: CN(C)CCNC(=O)Nc1cccc(Cl)c1Cl was tested. Which B-score did it give?
Answer: 0.258

Question: With CC1=NN(C(=O)Cc2ccc(C)cc2)C(O)(c2cccnc2)C1 (stereo not drawn) as the molecule, how does the B-score read?
Answer: 0.437

Question: For O=C1c2ccccc2NC(c2ccc(-c3cccc(Cl)c3)o2)N1O (stereo not drawn), which B-score is on record?
Answer: -6.09 (active)

Question: How did the B-score turn out when CC(C)NC(=O)NCCCCCCS(C)=O (stereo not drawn) was run?
Answer: 0.449

Question: COC(C[C@@H](O)C[C@H](O)[C@H](C)OCc1ccccc1)OC was tested. Which B-score did it give?
Answer: 1.07

Question: COc1cccc(NC(=O)CN(C)S(=O)(=O)c2ccc(C)cc2)c1 was tested. Which B-score did it give?
Answer: 0.446

Question: With C=CCn1c(COc2ccccc2)nnc1SCC(=O)NCC(=O)OCC as the molecule, how does the B-score read?
Answer: 0.062

Question: Which B-score does the source give for CC(C)n1cnc2c(Nc3cccc(Cl)c3)nc(N(CCO)CCCO)nc21 here?
Answer: -0.405

Question: With CS(=O)(=O)N(CC(=O)N1CCN(Cc2ccc3c(c2)OCO3)CC1)c1ccc2c(c1)OCO2 as the molecule, how does the B-score read?
Answer: 1.42

Question: For Cc1onc(-c2ccccc2Cl)c1C(=O)NCCn1ccc2ccccc21, which B-score is on record?
Answer: -3.91 (active)

Question: Cc1ccc(-c2nc3ccccc3[nH]2)cc1NC(=O)c1sc2ccccc2c1Cl was tested. Which B-score did it give?
Answer: -3.3

Question: For O=C(NCc1ccccc1)C1=C[C@@H](c2ccccc2)C[C@@H](OCCCCO)O1, which B-score is on record?
Answer: 0.00916

Question: For O=C(NCCc1ccc2c(c1)OCCO2)c1cc2ccccc2o1, which B-score is on record?
Answer: -3.85 (active)

Question: For Cc1cc(NC(=O)CCC(=O)N(CC(=O)NCC2CCCO2)c2ccccc2C)no1 (stereo not drawn), which B-score is on record?
Answer: 0.22

Question: Cc1ccc(N(CC(=O)Nc2cccc(N(C)S(C)(=O)=O)c2)S(C)(=O)=O)cc1 was tested. Which B-score did it give?
Answer: 1.01

Question: For Cc1ccccc1NC(=O)c1ccccc1, which B-score is on record?
Answer: 0.346

Question: How did the B-score turn out when O=C(NC1CC1)C1=C[C@H](c2coc3ccccc3c2=O)C[C@H](OCCCCO)O1 was run?
Answer: 0.0579

Question: For COc1ccc(C(C(O)C(=O)c2c[nH]c3ccccc23)N2CCN(c3ccccc3)CC2)cc1 (stereo not drawn), which B-score is on record?
Answer: -6.38 (active)

Question: Cc1cccc(N2C(=O)C3C(c4ccccc4)OC4(C(=O)c5ccccc5C4=O)C3C2=O)c1 (stereo not drawn) was tested. Which B-score did it give?
Answer: -0.244

Question: Which B-score does the source give for O=C(CN1CCN(C(=O)c2ccco2)CC1)Nc1ccc(Cl)c(C(F)(F)F)c1 here?
Answer: -6.28 (active)

Question: How did the B-score turn out when NC(=O)C1=C[C@H](c2csc3ccccc23)C[C@H](OCc2ccc(CO)cc2)O1 was run?
Answer: 0.00737

Question: Cc1ccc(S(=O)(=O)Oc2ccc(/C=N/NC(=O)c3c(Cl)cnn3C)cc2)cc1 was tested. Which B-score did it give?
Answer: 0.419

Question: Cc1nc(C)c(C(=O)N(c2ccc(C)c(C)c2)C(C(=O)NCc2ccco2)c2ccccc2)s1 (stereo not drawn) was tested. Which B-score did it give?
Answer: -0.655

Question: With O=C1CCC(=O)N(O)CCCCCNC(=O)CCC(=O)N(O)CCCCCNC(=O)CCC(=O)N(O)CCCCCN1 as the molecule, how does the B-score read?
Answer: 0.127

Question: Cc1ccc(C)c(NC(=O)C2Cc3ccccc3CN2C(=O)OCc2ccccc2)c1 (stereo not drawn) was tested. Which B-score did it give?
Answer: -6.09 (active)

Question: CN(C(=O)CC(NC(=O)c1ccccc1)(c1ccccc1)c1ccccc1)c1ccccc1 was tested. Which B-score did it give?
Answer: -8.96 (active)

Question: How did the B-score turn out when Cc1ccccc1OC/C(O)=C(\C#N)c1nc2ccccc2[nH]1 was run?
Answer: -0.71

Question: With CN1CCN(S(=O)(=O)c2ccc(N3CCN(S(=O)(=O)c4cccs4)CC3)nc2)CC1 as the molecule, how does the B-score read?
Answer: 1.73

Question: How did the B-score turn out when Fc1ccccc1COc1ccccc1CNCc1ccncc1 was run?
Answer: 0.584

Question: CCCc1[nH]nc2c1C(c1c(C)nn(-c3ccccc3)c1Cl)C(C#N)=C(N)O2 (stereo not drawn) was tested. Which B-score did it give?
Answer: -4.44 (active)

Question: For FC(F)(F)c1cccc(NC(=S)Nc2cccc(Cl)c2)c1, which B-score is on record?
Answer: -7.17 (active)

Question: How did the B-score turn out when Cc1ccc(C)c(N2CCN(C(=O)CCCCn3c(=O)[nH]c4ccccc4c3=O)CC2)c1 was run?
Answer: -8.03 (active)

Question: Which B-score does the source give for C=CC(COCc1ccccc1)N(Cc1ccccc1)S(=O)(=O)c1ccccc1Br (stereo not drawn) here?
Answer: -0.978

Question: Which B-score does the source give for CCOc1ccc2[nH]c(=O)c(CN(Cc3nnnn3Cc3ccccc3)CC3CCCO3)cc2c1 (stereo not drawn) here?
Answer: -0.479

Question: With CC1(c2nnc(-c3ccncc3)o2)CC(c2cccnc2)=NO1 (stereo not drawn) as the molecule, how does the B-score read?
Answer: 0.534

Question: Which B-score does the source give for O=C(CSc1nnc(-c2cccnc2)n1CCc1ccccc1)NCc1ccccc1 here?
Answer: 0.107

Question: COc1ccccc1C1/C(=C(/O)c2ccc(OC(C)C)cc2)C(=O)C(=O)N1c1cc(C)on1 (stereo not drawn) was tested. Which B-score did it give?
Answer: -0.532

Question: Which B-score does the source give for CCc1nnc(SCc2cccc(F)c2)nc1CC here?
Answer: -2.53

Question: COC(=O)[C@H](Cc1ccccc1)NC(=O)[C@@H]1C[C@H]1[C@@H](NC(=O)OCc1ccccc1)c1ccccc1 was tested. Which B-score did it give?
Answer: 0.0644

Question: Which B-score does the source give for O=S(=O)(c1cnccc1N1CCN(/N=C/c2ccc(Br)cc2)CC1)N1CCCCC1 here?
Answer: -0.791

Question: Which B-score does the source give for COC(=O)C(CC(=O)Nc1cc(C)ccc1C)Nc1ccccc1OC (stereo not drawn) here?
Answer: -0.376

Question: Which B-score does the source give for Cc1ccc(-n2c(C)cc(/C=C(\C#N)C(=O)NCC3CCCO3)c2C)cc1 (stereo not drawn) here?
Answer: -1.95

Question: Which B-score does the source give for O=c1oc2cc(O)ccc2cc1-c1ccc(F)cc1 here?
Answer: -0.437

Question: Which B-score does the source give for COC(=O)CNC(=O)c1ccccc1[N+](=O)[O-] here?
Answer: 2.22

Question: COc1ccc(CCNC(=O)C2CCCN(Cc3nc(-c4cccc(Cl)c4)oc3C)C2)cc1OC (stereo not drawn) was tested. Which B-score did it give?
Answer: -3.48 (active)

Question: Which B-score does the source give for COC(=O)c1cn(CC(=O)NCc2cccs2)c2ccccc12 here?
Answer: -0.599

Question: For Cc1nc(-c2ccc(Cl)cc2)sc1C1(C)CC(c2ccc(Br)cc2)=NO1 (stereo not drawn), which B-score is on record?
Answer: -0.405

Question: With COc1ccc(OCC(=O)NN2Cc3ccccc3C2=N)cc1 as the molecule, how does the B-score read?
Answer: 0.0596

Question: How did the B-score turn out when Cc1ccccc1-c1nc(CS(=O)(=O)CC(=O)N2CCc3ccccc3C2)c(C)o1 was run?
Answer: -4.63 (active)

Question: For Cc1cccc(N2CCN(C(=O)CN(C)S(=O)(=O)c3ccc4c(c3)CCC(=O)N4)CC2)c1C, which B-score is on record?
Answer: 1.04

Question: How did the B-score turn out when O=C(C1=C[C@H](c2coc3ccccc3c2=O)C[C@H](OCc2ccc(CO)cc2)O1)N1CCOCC1 was run?
Answer: 0.0258

Question: With CC(C)=CCC/C(C)=C/C(=O)O as the molecule, how does the B-score read?
Answer: 0.444

Question: How did the B-score turn out when CC(C)=CCc1c(O)c(CC=C(C)C)c2occ(-c3ccc(O)cc3)c(=O)c2c1O was run?
Answer: -0.844

Question: How did the B-score turn out when COCCNC(=O)c1onc(CSc2cccc(C)c2)c1C(=O)O was run?
Answer: 1.46

Question: For CCCCN1C(N)=NC[C@@H]1Cc1ccccc1, which B-score is on record?
Answer: -0.563

Question: For O=C(NC1CC1)c1ccc2c(c1)NC(=O)c1ccccc1S2, which B-score is on record?
Answer: -0.133

Question: Which B-score does the source give for COC(=O)c1ccc(NC(=O)CSc2nnc(Cc3cccn3C)n2-c2ccc(F)cc2)cc1 here?
Answer: -9.38 (active)

Question: COc1cc([C@H](Cc2ccccc2)NC(C)=O)oc(=O)c1 was tested. Which B-score did it give?
Answer: -0.786

Question: Cc1ccc(S(=O)(=O)N(CC(=O)N2CCc3ccccc3C2)c2cccc(Cl)c2)cc1 was tested. Which B-score did it give?
Answer: -5.57 (active)

Question: For O=C(NCc1ccco1)c1cc2sccc2n1Cc1ccc(F)cc1, which B-score is on record?
Answer: -5.53 (active)

Question: With O=C(CN1CCN(S(=O)(=O)c2ccc(F)cc2)CC1)Nc1ccccc1F as the molecule, how does the B-score read?
Answer: 0.623

Question: For CC(=O)N[C@H]1[C@H]([C@H](O)[C@H](O)CO)OC(C(=O)O)=C[C@@H]1O, which B-score is on record?
Answer: 0.744

Question: Which B-score does the source give for Cc1ccc(C(=O)NNC(=O)OC(C)(C)C)c(Cl)c1 here?
Answer: -0.27

Question: CCN1C(=O)N[C@@H](c2ccccc2)[C@H](C(C)=O)[C@H]1C was tested. Which B-score did it give?
Answer: 0.0204

Question: For CCOc1cc(C)c(Cl)cc1S(=O)(=O)n1nnc2ccccc21, which B-score is on record?
Answer: -2.51

Question: With COC(=O)C(C)n1cnc2c(nnn2-c2cccc(Cl)c2)c1=O (stereo not drawn) as the molecule, how does the B-score read?
Answer: -0.438

Question: For Cc1nn(C(=O)c2ccoc2C)c(N)c1-c1ccccc1, which B-score is on record?
Answer: -1.25

Question: How did the B-score turn out when c1cncc(-c2nnc3n2C2(CCCCC2)Cc2ccccc2-3)c1 was run?
Answer: 0.419

Question: For CCOc1ccc2c(c1)cc(CN(C(=O)CC)C1CCCCC1)c1nnnn12, which B-score is on record?
Answer: -4.82 (active)

Question: Which B-score does the source give for Cc1nc(C(=O)NCc2ccccc2)sc1C1(C)CC(c2cccnc2)=NO1 (stereo not drawn) here?
Answer: 0.0411

Question: With CC(NC(=O)Nc1ccccc1)C(c1cccs1)N1CCN(c2ccccc2)CC1 (stereo not drawn) as the molecule, how does the B-score read?
Answer: -0.634

Question: O=C(COc1ccccc1)NCc1ccc2c(c1)OCO2 was tested. Which B-score did it give?
Answer: -1.91

Question: For CCOC(=O)N1CCN(C(=O)CN(C2CCCCC2)S(C)(=O)=O)CC1, which B-score is on record?
Answer: -0.0305

Question: Which B-score does the source give for O=C(/C=C/c1cccs1)c1cc(Cl)ccc1OC(=O)N1CCOCC1 here?
Answer: -1.17

Question: How did the B-score turn out when O=C(Nc1ccc(Cl)cc1)N1CCc2[nH]c3ccccc3c2C1 was run?
Answer: -6.38 (active)

Question: With N#CC1=C(N)N(c2ccc(F)cc2)C(=O)C1 as the molecule, how does the B-score read?
Answer: -0.201

Question: For COC(=O)c1cccc(NC(=O)CSc2nc(C)cc(=O)[nH]2)c1, which B-score is on record?
Answer: 0.842

Question: How did the B-score turn out when COCCCn1c(Cc2csc(Nc3cccc(Cl)c3)n2)nnc1SCC(=O)OC1CCCCC1 was run?
Answer: -7.39 (active)

Question: Which B-score does the source give for CCN1CCN(C(=O)/C=C\C(=O)O)CC1 here?
Answer: -0.00536

Question: O=C(NCCc1ccccc1)/C(=C\c1ccc([N+](=O)[O-])cc1)NC(=O)c1ccccc1 was tested. Which B-score did it give?
Answer: 0.653

Question: Which B-score does the source give for O=C(COC(=O)c1ccccc1NC(=O)c1ccco1)Nc1ccc2c(c1)OC(F)(F)O2 here?
Answer: -1.68

Question: Which B-score does the source give for O=C(NCN1CCN(CCO)CC1)c1cnccn1 here?
Answer: 0.423

Question: How did the B-score turn out when CS(=O)(=O)n1nc(-c2ccccc2)nc1NCc1ccco1 was run?
Answer: 0.406

Question: For O=C(N/N=C/c1ccc(O)c(O)c1)C1c2ccccc2Oc2ccccc21, which B-score is on record?
Answer: 1.05

Question: Cc1ccc(-c2cc(=O)c3ccc(Cl)cc3[nH]2)cc1 was tested. Which B-score did it give?
Answer: -0.0223

Question: Cc1cc2cc3c(N)[nH]nc3nc2cc1C was tested. Which B-score did it give?
Answer: 0.083

Question: How did the B-score turn out when Clc1ccc(Cn2ncc3c(NCc4cccnc4)ncnc32)cc1 was run?
Answer: -4.69 (active)

Question: Which B-score does the source give for O=C(CCNS(=O)(=O)c1ccccc1C(F)(F)F)NCc1ccc2c(c1)OCO2 here?
Answer: -0.223

Question: For COc1c(O)cc2oc(-c3ccc(O)c(O)c3)cc(=O)c2c1O, which B-score is on record?
Answer: 1.78

Question: CC(C)(C)c1ccc(C(=O)NNC(=O)Cc2ccccc2)cc1 was tested. Which B-score did it give?
Answer: 0.185
